Five compounds from PubChem BioAssay (EPA / NIEHS) can be followed below.

Conditions in all cases: mRNA level, 48 h; actives raise or lower the signal
Read-out in assay [1]: HGF (gene 3082)
Description: LTEA_HepaRG_HGF: Life Technologies and Expression Analysis (LTEA) Assay for Hepatocyte Growth Facto (HGF) using HepaRG (AID 2283505). Summed up:
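Differentiated HepaRG cells in serum-free induction medium exposed 48 h in duplicate, 8 half-log concentrations from 100 uM in 0.5% DMSO. HGF mRNA by qRT-PCR, normalised to ACTB, GAPDH, POLR2A; bidirectional fitting.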

Read-out in assay [2]: Insulin Like Growth Factor 1 (IGF1), IGF1 (gene 3479)
In words: LTEA_HepaRG_IGF1: Life Technologies and Expression Analysis (LTEA) Assay for Insulin Like Growth Factor 1 (IGF1) using HepaRG (AID 2283506). Summed up: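 qRT-PCR readout of IGF1 mRNA, normalized to three housekeeping genes, after 48 h chemical exposure of HepaRG cells. Concentrations: 8-point half-log series, top 100 uM, 0.5% DMSO vehicle. Gain or loss fitted against DMSO baseline.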

Read-out in assay [3]: Intercellular Adhesion Molecule 1 (ICAM1), ICAM1 (gene 3383)
In words: LTEA_HepaRG_ICAM1: Life Technologies and Expression Analysis (LTEA) Assay for Intercellular Adhesion Molecule 1 (ICAM1) using HepaRG (AID 2283507). Summed up: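 Differentiated human HepaRG cells in serum-free induction medium exposed 48 h in duplicate to 8 half-log concentrations (top 100 uM, 0.5% DMSO). ICAM1 mRNA quantified by TaqMan qRT-PCR, normalized to ACTB, GAPDH and POLR2A; bidirectional fitting versus DMSO.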

Read-out in assay [4]: Interleukin 6 (IL6), IL6 (gene 3569)
Description: LTEA_HepaRG_IL6: Life Technologies and Expression Analysis (LTEA) Assay for Interleukin 6 (IL6) using HepaRG (AID 2283509). Summed up: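 qRT-PCR read-out of IL6 transcript, normalized to three housekeeping genes, after 48 h chemical exposure of HepaRG cells; 8-point half-log series, top 100 uM, 0.5% DMSO vehicle. Bidirectional curve fitting against DMSO baseline.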

Read-out in assay [5]: Interleukin 6 Receptor (IL6R), IL6R (gene 3570)
In words: LTEA_HepaRG_IL6R: Life Technologies and Expression Analysis (LTEA) Assay for Interleukin 6 Receptor (IL6R) using HepaRG (AID 2283510). Summed up:
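HepaRG, 48 h exposure, 8-pt half-log series, top 100 uM, 0.5% DMSO vehicle, duplicates. Read-out: TaqMan qRT-PCR of IL6R transcript, housekeeping-gene normalized. Gain or loss fitted relative to DMSO baseline.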

Read-out in assay [6]: Keratin 19 (KRT19), KRT19 (gene 3880)
In words: LTEA_HepaRG_KRT19: Life Technologies and Expression Analysis (LTEA) Assay for Keratin 19 (KRT19) using HepaRG (AID 2283512). Summed up:
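Differentiated HepaRG cells in serum-free induction medium, exposed 48 h in duplicate to 8 half-log concentrations up to 100 uM in 0.5% DMSO. KRT19 mRNA by qRT-PCR, normalized to ACTB, GAPDH, POLR2A; bidirectional fit vs DMSO.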

Read-out in assay [7]: Lipase C (LIPC), LIPC (gene 3990)
In words: LTEA_HepaRG_LIPC: Life Technologies and Expression Analysis (LTEA) Assay for Lipase C (LIPC) using HepaRG (AID 2283514). Summed up:
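HepaRG, 48 h exposure, 8-pt half-log series from 100 uM in 0.5% DMSO, duplicates. Readout: LIPC mRNA by Fluidigm qRT-PCR, housekeeping-normalized (ACTB/GAPDH/POLR2A). Gain or loss fitted bidirectionally against DMSO baseline.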

Read-out in assay [8]: Lipoprotein lipase (LPL), LPL (gene 4023)
In words: LTEA_HepaRG_LPL: Life Technologies and Expression Analysis (LTEA) Assay for Lipoprotein lipase (LPL) using HepaRG (AID 2283515). Summed up:
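HepaRG, 48 h exposure, 8-pt half-log dilutions from 100 uM, 0.5% DMSO vehicle, duplicates; qRT-PCR (Fluidigm array) of LPL mRNA vs housekeeping genes; bidirectional curve fit relative to DMSO baseline.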

Read-out in assay [9]: MicroRNA 122 (MIR122), gene 406906
Description: LTEA_HepaRG_MIR122: Life Technologies and Expression Analysis (LTEA) Assay for MicroRNA 122 (MIR122) using HepaRG (AID 2283516). Also: the transcript read is the microRNA miR-122. Summed up: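 qRT-PCR read-out (TaqMan, Fluidigm array), normalized to three housekeeping genes; HepaRG cells dosed 48 h at 8 concentrations up to 100 uM in 0.5% DMSO, duplicate; gain or loss fitted against DMSO baseline.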

Read-out in assay [10]: matrix metalloproteinase-10 (MMP10), MMP10 (gene 4319)
Description: LTEA_HepaRG_MMP10: Life Technologies and Expression Analysis (LTEA) Assay for matrix metalloproteinase-10 (MMP10) using HepaRG (AID 2283517). Summed up: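 Transcript levels come from Fluidigm qRT-PCR normalized to three housekeeping genes, with curves fitted bidirectionally against 0.5% DMSO. Human HepaRG cells were dosed for 48 hours at concentrations up to 100 uM.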

Read-out in assay [11]: MYC, MYC (gene 4609)
Description: LTEA_HepaRG_MYC: Life Technologies and Expression Analysis (LTEA) Assay for MYC using HepaRG (AID 2283518). Summed up: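 Differentiated HepaRG cells exposed 48 h in serum-free induction medium to 8 concentrations (top 100 uM, half-log steps; 0.5% DMSO), duplicate. MYC mRNA measured by Fluidigm qRT-PCR, normalized to ACTB, GAPDH, POLR2A; bidirectional fit versus DMSO.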

Read-out in assay [12]: matrix metalloproteinase-3 (MMP3), MMP3 (gene 4314)
Description: LTEA_HepaRG_MMP3: Life Technologies and Expression Analysis (LTEA) Assay for matrix metalloproteinase-3 (MMP3) using HepaRG (AID 2283519). Summed up: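 qRT-PCR read-out of MMP3 mRNA (normalised to three housekeeping genes) in HepaRG liver cells after 48 h chemical exposure; 8-point half-log series, top 100 uM, 0.5% DMSO vehicle. Bidirectional curve fitting against DMSO baseline.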

Read-out in assay [13]: Paternally Expressed 10 (PEG10), PEG10 (gene 23089)
Description: LTEA_HepaRG_PEG10: Life Technologies and Expression Analysis (LTEA) Assay for Paternally Expressed 10 (PEG10) using HepaRG (AID 2283520).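 As to AC50: PEG10 transcript by qRT-PCR normalised to ACTB GAPDH and POLR2A.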 Summed up:
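qRT-PCR read-out: PEG10 mRNA normalised to three housekeeping genes, fitted bidirectionally against 0.5% DMSO vehicle. HepaRG cells received test chemicals for 48 h in serum-free induction medium, 8 points, top 100 uM, half-log steps.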

Read-out in assay [14]: Protein phosphatase 2A (PPP2R4), PTPA (gene 5524)
Description: LTEA_HepaRG_PPP2R4: Life Technologies and Expression Analysis (LTEA) Assay for Protein phosphatase 2A (PPP2R4) using HepaRG (AID 2283522). Summed up: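 HepaRG, 48 h exposure, 8-pt half-log series from 100 uM, 0.5% DMSO vehicle, duplicates. Readout: PPP2R4 mRNA, Fluidigm qRT-PCR, housekeeping-normalized. Bidirectional curve fit vs DMSO baseline.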

Read-out in assay [15]: Phosphatase and tensin (PTEN), PTEN (gene 5728)
In words: LTEA_HepaRG_PTEN: Life Technologies and Expression Analysis (LTEA) Assay for Phosphatase and tensin (PTEN) using HepaRG (AID 2283523). Summed up: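 HepaRG, 48 h exposure, 8-pt half-log series from 100 uM top, 0.5% DMSO vehicle, duplicates. Readout: Fluidigm qRT-PCR of PTEN transcript; housekeeping normalization (ACTB, GAPDH, POLR2A). Gain or loss fitted relative to DMSO baseline.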

Read-out in assay [16]: solute carrier (SLC22A1), SLC22A1 (gene 6580)
Description: LTEA_HepaRG_SLC22A1: Life Technologies and Expression Analysis (LTEA) Assay for solute carrier (SLC22A1) using HepaRG (AID 2283524). Summed up: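 qRT-PCR readout (TaqMan, Fluidigm arrays) of SLC22A1 transcript, normalized to three housekeeping genes; bidirectional curve fit relative to 0.5% DMSO vehicle. Differentiated human HepaRG cells, 48 h chemical exposure, top concentration 100 uM, half-log steps, eight points.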

Read-out in assay [17]: JUN Transcription Factor, JUN (gene 3725)
In words: LTEA_HepaRG_JUN: Life Technologies and Expression Analysis (LTEA) Assay for JUN Transcription Factor using HepaRG (AID 2283513). Summed up: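 HepaRG, 48 h exposure, 8-pt half-log series top 100 uM, 0.5% DMSO, duplicate. JUN mRNA by qRT-PCR (Fluidigm), housekeeping-normalized (ACTB/GAPDH/POLR2A); bidirectional curve fit vs DMSO baseline.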

Read-out in assay [18]: Nuclear factor NF-kappa-B p105 subunit (Homo sapiens) (UniProt P19838)
In words: LTEA_HepaRG_NFKB1: Life Technologies and Expression Analysis (LTEA) Assay for Nuclear Factor Kappa B Subunit 1 (NFKB1) using HepaRG (AID 2283521).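 Also: TaqMan qRT-PCR transcript normalised to ACTB GAPDH and POLR2A housekeeping genes.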 Summed up: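 Differentiated human HepaRG cells were exposed for 48 h in serum-free induction medium to eight concentrations (top 100 uM, half-log steps, 0.5% DMSO), in duplicate. NFKB1 mRNA was measured by TaqMan qRT-PCR, normalized to ACTB/GAPDH/POLR2A, and fitted bidirectionally against DMSO.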

Calls of active or inactive are those of the source. The calls were made as follows: active = hit-call score of the fitted dose curve at least 0.9, where 1 is the maximum; inactive = score below 0.9.

Nuclear factor NF-kappa-B p105 subunit (Homo sapiens), sequence (P19838 whole entry, looked up): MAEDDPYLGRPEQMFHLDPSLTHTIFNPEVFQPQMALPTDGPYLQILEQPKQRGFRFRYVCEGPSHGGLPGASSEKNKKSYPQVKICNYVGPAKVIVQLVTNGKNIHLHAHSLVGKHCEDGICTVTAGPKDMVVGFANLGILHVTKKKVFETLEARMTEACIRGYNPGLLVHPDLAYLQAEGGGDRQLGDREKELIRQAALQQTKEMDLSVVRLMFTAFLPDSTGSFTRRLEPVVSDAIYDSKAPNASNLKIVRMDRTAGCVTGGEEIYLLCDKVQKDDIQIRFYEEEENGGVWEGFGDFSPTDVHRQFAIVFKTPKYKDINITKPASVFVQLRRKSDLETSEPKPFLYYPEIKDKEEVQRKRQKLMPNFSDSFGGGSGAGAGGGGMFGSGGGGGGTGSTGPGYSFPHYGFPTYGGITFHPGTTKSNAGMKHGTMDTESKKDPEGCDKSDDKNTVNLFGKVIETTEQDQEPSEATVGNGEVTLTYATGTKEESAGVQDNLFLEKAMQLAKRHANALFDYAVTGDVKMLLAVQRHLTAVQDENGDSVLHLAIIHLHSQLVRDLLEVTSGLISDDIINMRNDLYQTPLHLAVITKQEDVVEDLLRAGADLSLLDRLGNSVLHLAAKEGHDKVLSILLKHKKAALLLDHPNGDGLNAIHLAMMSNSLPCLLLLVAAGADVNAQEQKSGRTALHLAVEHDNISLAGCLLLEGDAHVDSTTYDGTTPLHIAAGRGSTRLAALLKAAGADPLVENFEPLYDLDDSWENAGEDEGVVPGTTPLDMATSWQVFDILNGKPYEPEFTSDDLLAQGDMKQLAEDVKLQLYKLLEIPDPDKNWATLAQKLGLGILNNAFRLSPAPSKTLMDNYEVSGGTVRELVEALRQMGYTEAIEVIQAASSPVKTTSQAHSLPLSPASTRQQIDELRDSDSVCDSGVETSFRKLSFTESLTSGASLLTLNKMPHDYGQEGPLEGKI

As a reminder, the AC50 is the concentration at which the activity in the assay is half-maximal. With `O=C(O)C(F)(F)C(F)(F)C(F)(F)C(F)(F)C(F)(F)C(F)(F)C(F)(F)C(F)(F)F`, the AC50 in [1] was 50 µM (active); in [2] it was 77 µM (active); in assay [3], 78.7 µM (active); in assay [4] it was 78.6 µM (active); in assay [6], 66.6 µM (active); in [7], 94.5 µM (active). Also, the AC50 in assay [8] was 79.5 µM (active); in assay [9], 74.4 µM (active); in assay [10] it was 76.9 µM (active); in [11], 78.7 µM (active); in [16], 86.1 µM (active). The compound was called inactive in assay [5], in assay [12], in [13], in [14] and in assay [15].

With `CCC(=O)O[C@H]1CC[C@H]2[C@@H]3CCC4=CC(=O)CC[C@]4(C)[C@H]3CC[C@]12C`, the compound was called inactive in assay [1], in [2], in assay [3], in assay [5], in [6] and in assay [17]. In addition, the call in assay [7], in assay [8], in assay [9], in assay [10], in [11] and in assay [18] was inactive. Also, the compound was classed as inactive in assay [14], in [15] and in assay [16]. Besides, the concentration at half-maximal activity (AC50) in assay [4] is 33.1 µM (active); in assay [12] it was 50 µM (active); in [13], 13.3 µM (active).

For the compound `C[C@]12CCC(=O)C=C1CC[C@@H]1[C@@H]2CC[C@]2(C)C(=O)CC[C@@H]12`, the compound was classed as inactive in assay [1], in assay [3], in assay [5], in [6], in assay [8] and in [9]. For the same compound, the compound was classed as inactive in [10], in assay [11], in assay [14], in assay [15] and in [16]. Further, the half-maximal activity concentration (AC50) in [2] is 50 µM (active); in assay [4], 9.92 µM (active); in assay [12], 8.39 µM (active); in assay [13], 6.54 µM (active).

In the case of `Nn1cnnc1`, the compound was classed as inactive in [1], in [2], in assay [3], in [4], in assay [5] and in assay [6]. The outcome in assay [7], in assay [8], in [9], in assay [10], in [11] and in [12] was inactive. For the same compound, the call in [13], in assay [18], in assay [14], in assay [15] and in [16] was inactive.

As to `O=C(O)C(F)(F)C(F)(F)C(F)(F)C(F)(F)C(F)(F)F`, the compound was called inactive in assay [1], in [2], in assay [3], in [4], in [5] and in assay [6]. Further, the call in [7], in [8], in assay [9], in assay [10], in assay [11] and in assay [12] was inactive. Also, the outcome in assay [13], in [14], in assay [15] and in assay [16] was inactive.
